In PubChem BioAssay (Tox21):
Results filed as inconclusive are left out. Values without a mark were called inactive. Active and inactive are the calls of the source. The call rests on the fitted dose curve; in most records, active means well fitted curve in the direction sought with a large enough effect in the repeat runs; inconclusive means weak or mixed curves; inactive means no such curve, though single readings can be large; an effect the other way counts as inactive or inconclusive.
On the % scale 0 is the no-effect control and ±100 the full control effect; potency means the concentration at half of the fitted maximal effect.

Assay: A CellTox Green Cytotoxicity Assay to monitor cytotoxicity in HepG2 cells - 16 hour (AID 1224876); further: nearly all actives have a fitted effect of over 45% in size
Conditions: CellTox Green fluorescence; series mostly up to 76.8 µM; cytotoxicity increase: at the top concentration
Summary of the method: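 HepG2 cells, 600/well, preincubated 5 h with CellTox Green dye, then exposed to Tox21 compounds in DMSO at 37 C for up to 40 h. Dead-cell DNA fluorescence read at the indicated time point.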
With CC(C)Cc1ccc(C(C)C(=O)OCc2ccccn2)cc1 (centres undefined) the “cytotoxicity increase” value was 1% [at 35.3 µM]. With CC1=CC=C(C(C)C)CC1 the “cytotoxicity increase” value was 0.97%. With CN1CCN(C(c2ccccc2)c2ccccc2)CC1 the “cytotoxicity increase” value was 10.5% [at 35.3 µM]. For C/C(=C(\CCOP(=O)(O)O)SC(=O)c1ccccc1)N(C=O)Cc1cnc(C)nc1N, the cytotoxicity increase was 0.668% [at 6.97 µM]. In the case of CCOC(=O)COC(=O)c1cc(Oc2ccc(C(F)(F)F)cc2Cl)ccc1[N+](=O)[O-], the “cytotoxicity increase” value is reported as -18.7%. For COc1ccc(C(=O)c2ccc(OC)cc2O)c(O)c1, the “cytotoxicity increase” value was 6.91%. In the case of O=C(O)c1ccc(-n2nc(-c3ccccc3O)nc2-c2ccccc2O)cc1, the “cytotoxicity increase” value is reported as 4.86% [at 35.3 µM]. For CC(=O)c1ccc2c(c1)N(CCCN(C)C)c1ccccc1S2, the “cytotoxicity increase” value was 3.44% [at 35.3 µM]. In the case of CCCn1cnc2c1c(=O)n(CCCCC(C)=O)c(=O)n2C, the “cytotoxicity increase” value is reported as 10.9% [at 35.3 µM]. In the case of CCCC(=O)Nc1ccc(O)c(C(C)=O)c1, the “cytotoxicity increase” value is reported as -14.3% [at 35.3 µM]. In the case of CC(C)CC(=O)C1C(=O)c2ccccc2C1=O, the “cytotoxicity increase” value is reported as 9.21%. With CN(C)c1ccc(CCO)cc1 the “cytotoxicity increase” value was -0.214%. For Cc1ccc(C(=O)Oc2ccc(C(O)CNC(C)(C)C)cc2OC(=O)c2ccc(C)cc2)cc1 (centres undefined), the Potency was 21.3 µM (active). With Cc1[nH]c(C)c(Cl)c(=O)c1Cl the cytotoxicity increase was -3.96% [at 15.8 µM]. For C/C=C/C=C/CO, the “cytotoxicity increase” value was 4.44%. With COc1cc(Cl)c(OC)cc1N the “cytotoxicity increase” value was 12.4%. With CCCCCCCCCc1ccc(OCCOCCO)cc1 the Potency was 20.5 µM (active). Brc1c2ccccc2c(Br)c2ccccc12 showed a cytotoxicity increase of 2.77% [at 6.97 µM]. In the case of Brc1c2ccccc2cc2ccccc12, the “cytotoxicity increase” value is reported as -1.72%. For Cc1ccc(N=Nc2c(O)c(C(=O)O)cc3ccccc23)c(S(=O)(=O)O)c1, the “cytotoxicity increase” value was -8.04% [at 35.3 µM]. For CCCCC(CC)COC(=O)COc1ccc(Cl)cc1Cl (centres undefined), the “cytotoxicity increase” value was 6.6%. In the case of O=C(CS)Nc1ccccc1, the “cytotoxicity increase” value is reported as -12.7% [at 35.3 µM]. In the case of O=C(O)c1ccccc1Cl, the “cytotoxicity increase” value is reported as -5.52%. With CC(=O)OC[C@H]1O[C@@H](n2ncc(=O)[nH]c2=O)[C@H](OC(C)=O)[C@@H]1OC(C)=O the “cytotoxicity increase” value was 1.75% [at 35.3 µM].

Assay: qHTS RealTime-Glo MT Cell Viability Assay in HepG2 cells - 32 hour (AID 1224877); further: nearly all actives have a fitted effect of over 55% in size
Conditions: RealTime-Glo luminescence; series mostly up to 76.8 µM; activity change, negative = cytotoxic: at the top concentration
Summary of the method: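 HepG2 suspension premixed with RealTime-Glo reagents is plated at 600 cells per well and left 5 h at 37 C/5% CO2. Compounds in DMSO then go in, and bioluminescence reflecting viable cell number is recorded over 40 h.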
In the case of N=c1ccn2c(n1)O[C@H]1[C@H](O)[C@@H](CO)O[C@H]12, the “activity change, negative = cytotoxic” value is reported as -0.127%. For CC(C)Cc1ccc(C(C)C(=O)OCc2ccccn2)cc1 (centres undefined), the “activity change, negative = cytotoxic” value was -11.6% [at 35.3 µM]. With CC1=CC=C(C(C)C)CC1 the “activity change, negative = cytotoxic” value was 2.26%. In the case of C/C(=C(\CCOP(=O)(O)O)SC(=O)c1ccccc1)N(C=O)Cc1cnc(C)nc1N, the activity change, negative = cytotoxic is reported as 2.64% [at 6.97 µM]. With C=C(C)C(=O)OCCOCC the “activity change, negative = cytotoxic” value was -0.128%. For COc1ccc(C(=O)c2ccc(OC)cc2O)c(O)c1, the “activity change, negative = cytotoxic” value was -12.5%. For C[N+]1(C)CCC(OC(=O)C(O)(c2ccccc2)C2CCCC2)C1 (centres undefined), the “activity change, negative = cytotoxic” value was 3.49% [at 35.3 µM]. For O=C(O)c1ccc(-n2nc(-c3ccccc3O)nc2-c2ccccc2O)cc1, the “activity change, negative = cytotoxic” value was -5.49% [at 35.3 µM]. With CCOc1ccc(O)cc1 the “activity change, negative = cytotoxic” value was -0.153%. For CN(Cc1ccc(C(C)(C)C)cc1)Cc1cccc2ccccc12, the “activity change, negative = cytotoxic” value was -8.52% [at 35.3 µM]. With CCCn1cnc2c1c(=O)n(CCCCC(C)=O)c(=O)n2C the “activity change, negative = cytotoxic” value was 0.0704% [at 35.3 µM]. For CCCC(=O)Nc1ccc(O)c(C(C)=O)c1, the “activity change, negative = cytotoxic” value was 2.68% [at 35.3 µM]. In the case of CN(C)c1ccc(CCO)cc1, the “activity change, negative = cytotoxic” value is reported as -4.73%. For Cc1ccc(C(=O)Oc2ccc(C(O)CNC(C)(C)C)cc2OC(=O)c2ccc(C)cc2)cc1 (centres undefined), the Potency was 23.9 µM (active). For CCCCCCCCCCCCCCCCCCOS(=O)(=O)O, the “activity change, negative = cytotoxic” value was -0.155%. Compound Cc1[nH]c(C)c(Cl)c(=O)c1Cl has an activity change, negative = cytotoxic of 3.22% [at 15.8 µM]. With C/C=C/C=C/CO the “activity change, negative = cytotoxic” value was 0.652%. For COc1cc(Cl)c(OC)cc1N, the “activity change, negative = cytotoxic” value was -4.34%. With Nc1c(CC(=O)O)cccc1C(=O)c1ccc(Br)cc1 the “activity change, negative = cytotoxic” value was 5.48% [at 35.3 µM]. Brc1c2ccccc2c(Br)c2ccccc12 showed an activity change, negative = cytotoxic of 0.723% [at 6.97 µM]. With Brc1c2ccccc2cc2ccccc12 the “activity change, negative = cytotoxic” value was -3.06%. For Cc1ccc(N=Nc2c(O)c(C(=O)O)cc3ccccc23)c(S(=O)(=O)O)c1, the “activity change, negative = cytotoxic” value was -14.5% [at 35.3 µM]. With CCCCC(CC)COC(=O)COc1ccc(Cl)cc1Cl (centres undefined) the “activity change, negative = cytotoxic” value was -1.05%. For O=C(CS)Nc1ccccc1, the “activity change, negative = cytotoxic” value was -7.09% [at 35.3 µM]. For O=C(O)c1ccccc1Cl, the “activity change, negative = cytotoxic” value was 0.845%.
